Compound activity from PubChem.
Rows were chosen to be rich in hits. Some 3% of all compounds tested hit in one or more screens of this group.
Rv3671c inh – Rv3671c (M. tuberculosis) protease inhibition; P9WHR9; AID 2606; inhibition, % at 5.96 µM; actives 0.048% (n = 320,000); in the data active means inhibition above about 38%;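 further: extracellular domain of Rv3671c used as enzyme; 0% = enzyme with DMSO and 100% = no enzyme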
FBA Mtb inh – Mtb fructose-bisphosphate aldolase inhibition; purified M. tuberculosis FBA, fluorescence read-out; inhibition, % at 1 µM; actives 2.3% (n = 360,000); AID 588726;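 further: 0% = vehicle and 100% = reference inhibitor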
Target sequence (P9WQA3 whole entry, looked up): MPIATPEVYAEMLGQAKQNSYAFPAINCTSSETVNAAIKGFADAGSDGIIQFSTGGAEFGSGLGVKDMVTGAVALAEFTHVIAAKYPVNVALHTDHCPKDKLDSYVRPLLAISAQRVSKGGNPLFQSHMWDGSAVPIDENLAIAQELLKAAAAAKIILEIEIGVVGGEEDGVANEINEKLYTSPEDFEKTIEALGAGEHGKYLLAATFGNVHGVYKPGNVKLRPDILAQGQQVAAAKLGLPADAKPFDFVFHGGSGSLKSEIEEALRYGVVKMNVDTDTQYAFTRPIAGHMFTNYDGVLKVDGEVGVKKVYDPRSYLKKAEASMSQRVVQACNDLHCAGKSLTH
Mtb BioA inh – inhibitors of Mycobacterium tuberculosis BioA enzyme | actives 0.096% (n = 360,000) | purified M. tuberculosis BioA enzyme, plate reader | inhibition, % at 9.99 µM | AID 602481; in the data active means inhibition above about 40%
FadD28 binding – M. tuberculosis FadD28 bisubstrate binding inhibition. inhibition, % at 12.5 µM. FadD28 bisubstrate probe binding, fluorescence polarization. actives 0.22% (n = 360,000); in the data active means inhibition above about 8.5%, passing the limit was not always enough
GDH-TPI counter-1 – counter-screen for M. tuberculosis FBA inhibitors: GDH-TPI coupled enzymes; GDH-TPI coupled enzyme counterscreen, NADH absorbance; inhibition, % at 4.8 µM; actives 1.2% (n = 360,000); AID 588335; in the data active means inhibition above about 30%;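 further: 0% = DMSO wells and 100% = wells lacking the enzyme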
Mtb FBA inh conf – Mtb FBA inhibition, confirmed; shares compounds with FBA Mtb inh; purified M. tuberculosis FBA, fluorescence read-out; inhibition, % at 1 µM; actives 78% (n = 5,600);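 further: 0% = vehicle wells and 100% = reference inhibitor wells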
GDH-TPI counter-2 – GDH-TPI inhibition counter-screen for FBA inhibitors. actives 81% (n = 5,600). inhibition, % at 1 µM. GDH-TPI coupled enzyme counterscreen, fluorescence. shares compounds with FBA Mtb inh; in the data active means inhibition above about 10%
* marks the source's active call; other numbers are inactive results; . = no result shown; + = active, no number; ! = not active in a repeat. Unless noted, no stated cut-off is given here; in the data, active means inhibition above about 27%; inactive means the rest.

SMILES | Rv3671c inh | FBA Mtb inh | Mtb BioA inh | FadD28 binding | GDH-TPI counter-1 | Mtb FBA inh conf | GDH-TPI counter-2
Cc1ccc(S(=O)(=O)Nc2ccc3c(c2)C(=O)N([C@H](C)CO)C[C@@H](C)[C@@H](CN(C)C(=O)Cc2ccccc2)OCCCC[C@@H](C)O3)cc1 | . | . | 3 | . | . | . | .
CCOC(=O)Cc1csc(NS(=O)(=O)c2ccc3c4c(cccc24)C(=O)N3CC)n1 | 2 | -1 | 7 | 1 | 9 | . | .
O=C(C[C@H]1C=C[C@H](NC(=O)C2CCC2)[C@@H](CO)O1)NC1CCC1 | . | . | -2 | . | . | . | .
CCN(CC)CCCNC(=O)c1cn(CC(C)C)c(=O)c2c1c1ccccc1n2C | 0 | 35* | 3 | -2 | 7 | 105* | 95*
Cc1ccc(-n2nc(C)c3c(C)c(CCC(=O)Nc4ccc(CN5CCCC5)cc4)c(C)nc32)cc1 | -16 | 14 | . | -7 | 14 | . | .
O=C(COC(=O)c1ccccc1SCC(=O)NC1CCS(=O)(=O)C1)NC1CCS(=O)(=O)C1 (stereo unspecified) | 0 | 3 | . | -4 | 2 | . | .
C#CCSc1nc(-c2cccs2)ccc1C#N | 3 | 36* | 0 | -5 | 26 | 51* | 46*
CCC(NC(=O)c1ccccc1O)c1ccccc1 (stereo unspecified) | -7 | 43* | 1 | -6 | -1 | 168* | 120*
CCCCn1c(CCc2ccccc2)nc2cc3[nH]c(=O)c(C(C)C)nc3cc21 | -6 | 33* | -1 | -2 | 8 | 61* | 50*
C=CCNc1nc(NCc2ccccc2)c(C#N)c2c1CN(C)CC2 | 7 | 71* | 2 | -1 | 14 | 58* | 52*
O=C(c1cccs1)N1CCc2c([nH]c3ccccc23)C1c1ccccn1 (stereo unspecified) | -1 | 34* | . | -1 | 7 | 1 | -5
CC(=O)c1c(C)[nH]c(C(=O)COc2ccc3ccc(=O)oc3c2)c1C | -2 | 50* | . | -2 | 19 | 92* | 51*
O=C(O)c1ccccc1NS(=O)(=O)c1ccc(N/N=C/c2cccc(O)c2O)c([N+](=O)[O-])c1 | . | -5 | 1 | 2 | 24 | . | .
COCC#Cc1cnc2c(c1)C(=O)N([C@@H](C)CO)C[C@H](C)[C@@H](CN(C)C)O2 | . | . | -2 | . | . | . | .
C/C=C(/C)C(=O)O[C@@H]1c2c(ccc3ccc(=O)oc23)O[C@@H]1C(C)(C)OC(=O)/C(C)=C\C | -19 | 11 | 1 | -1 | 7 | . | .
Cc1c(OCC(=O)NCCCn2ccnc2)ccc2c3c(c(=O)oc12)CCC3 | 6 | 14 | 2 | -1 | 8 | . | .
C[C@H](CO)N1C[C@H](C)[C@H](CN(C)Cc2ccncc2)Oc2ncc(C3=CCCCC3)cc2C1=O | . | . | 0 | . | . | . | .
CC(C)(C)Nc1c2ccccc2nc2ccccc12 | -16 | 42* | 1 | -6 | -5 | 94* | 71*
CN(C)Cc1c(O)ccc2c(-c3ccccc3)cc(=O)oc12 | -1 | 10 | . | -1 | 3 | . | .
CCN(CC)CCN(Cc1cc2cc3c(cc2[nH]c1=O)OCO3)C(=S)NCCCOC | -5 | 39* | -1 | 0 | 27 | 97* | 81*
CC(=O)c1ccc(-c2ccc(C(=O)NCC(c3ccc(F)cc3)N3CCOCC3)o2)cc1 (stereo unspecified) | -8 | 55* | 15 | -5 | 21 | 57* | 32*
COc1cc2c3nc4n(c(=O)c3n(CC(=O)NCC3CCCO3)c2cc1OC)CCS4 (stereo unspecified) | 8 | 63* | 0 | -2 | 14 | 180* | 174*
O=C(O)CSc1cccc2cccnc12 | -5 | 27*! | 0 | 1 | -1 | 8 | 10*
C[C@@H]1CN([C@@H](C)CO)C(=O)c2cc(NC(=O)C3CCCCC3)ccc2O[C@@H](C)CCCCO[C@H]1CN(C)C(=O)Cc1ccccc1 | . | . | 0 | . | . | . | .
C[C@@H]1CN([C@@H](C)CO)C(=O)Cc2cc(NC(=O)c3ccncc3)ccc2O[C@@H]1CN(C)C(=O)Nc1ccc2c(c1)OCO2 | . | . | -1 | . | . | . | .
SMILES | Rv3671c inh | FBA Mtb inh | Mtb BioA inh | FadD28 binding | GDH-TPI counter-1 | Mtb FBA inh conf | GDH-TPI counter-2
COc1ccc(-c2nc(-c3ccccc3)c(-c3cccs3)[nH]2)cc1OC | 15 | 49* | -1 | 6 | 20 | 3 | -6
Cc1nc2ccccn2c1C(=O)N/N=C/c1ccccc1[N+](=O)[O-] | 2 | 3 | -1 | 0 | 30 | . | .
CC1(C(=O)NCc2cccs2)Cc2c(-c3ccc4c(c3)OCO4)ccnc2O1 (stereo unspecified) | . | 61* | 2 | 2 | -1 | 53* | 32*
COc1ccc(CCNc2ncnc3c2[nH]c2cc(OC)c(OC)cc23)cc1OC | 9 | 68* | 2 | -3 | 23 | 112* | 101*
O=C(O)CNS(=O)(=O)c1ccc2c3c(cccc13)C(=O)N2 | . | 37* | -1 | -1 | 16 | + | 145*
CCc1cc(=O)oc2cc(OS(C)(=O)=O)ccc12 | 4 | 24 | 1 | -1 | 5 | . | .
CN1CCC(Oc2ccccc2Sc2ccccc2)CC1 | 1 | 29* | . | -5 | 8 | 167* | 130*
COc1ccc2c(c1)nc(-c1cccc(Br)c1)c(=O)n2C(c1ccccn1)c1nc2ccccc2[nH]1 (stereo unspecified) | . | 53* | 0 | -3 | . | 68* | 47*
CCOC(=O)c1nn(-c2ccc(OCC)cc2)c2nc(CC(C)C)c(C#N)c(=O)n12 | 5 | 104* | -1 | -3 | -1 | -7 | -6
CS(=O)(=O)Nc1ccccc1-c1cccc2nccn12 | . | 40* | -1 | -3 | -1 | 58* | 39*
COc1ccc(-c2cc(C(=O)NCCN3CCOCC3)c3cc(C(C)C)ccc3n2)cc1 | -10 | 42* | 2 | -3 | 13 | 160* | 153*
CC(C)CC#Cc1cnc2c(c1)C(=O)N([C@H](C)CO)C[C@H](C)[C@@H](CN(C)C(=O)c1cccnc1)O2 | . | . | 1 | . | . | . | .
C[C@@H]1CN([C@@H](C)CO)C(=O)c2cc(NC(=O)Nc3ccc4c(c3)OCO4)ccc2O[C@@H]1CN(C)C(=O)Nc1cccc2ccccc12 | . | . | -1 | . | . | . | .
O=C(C[C@H]1CC[C@H]2[C@@H](COC[C@@H](O)CN2S(=O)(=O)c2ccc(Oc3ccccc3)cc2)O1)NC1CCC1 | . | . | -8 | . | . | . | .
CCCNC(=O)Nc1ccc2c(c1)C(=O)N(C)[C@H]1CC[C@@H](CC(=O)O)O[C@@H]1CO2 | . | . | -7 | . | . | . | .
CCN1CCN(C(=O)COc2ccc3c(c2)C(=O)CC2(CCN(C(C)=O)CC2)O3)CC1 | 7 | 33* | . | -3 | -6 | 61* | 56*
COc1ccccc1NC(=O)N1C[C@H]2[C@@H](c3ccccc31)[C@H](CO)N2C(C)=O | . | . | 4 | . | . | . | .
CCOC(=O)c1cc2c(=O)c3ccccc3oc2nc1C | 9 | -1 | 2 | -2 | -3 | . | .
O=C(NNC(=O)c1cc2ccccc2cc1O)Nc1ccc(Br)cc1 | -4 | 28* | 1 | -1 | 12 | 106* | 91*
COCOc1ccc(-c2cc(=O)c3c(OCOC)cc(OCOC)cc3o2)cc1 | 4 | 64* | 0 | -3 | 21 | 106* | 64*
C[C@H]1CN([C@@H](C)CO)S(=O)(=O)c2ccc(C#Cc3cccc(F)c3)cc2O[C@@H]1CN(C)C | . | . | 10 | . | . | . | .
Clc1cncc(Cl)c1NNc1c2ccccc2nc2ccccc12 | -4 | 39* | . | -2 | 3 | 81* | 66*
